Reference: the supplement of paper PMC10849652
The full data set covers some 7,900 targets. This sample favours those with a hit. About 0.6% of all pairs of compound and target were hits. Unmarked numbers belong to inactive results.

How the values were obtained:
Experiment in all cases: log2 fold change, soluble protein after heating vs DMSO (PISA); higher = thermal stabilisation; K562 cells, 10 uM, 30 min; active = over 0.2 and 3.5 SD of the protein, either way, in both replicates (recomputed)
IRAK-1-4 Inhibitor I = compound: C1COCCN1CCN2C3=CC=CC=C3N=C2NC(=O)C4=CC(=CC=C4)[N+](=O)[O-] [IRAK-1-4 Inhibitor I]
In short: (§1)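 Values are thermal stability changes relative to control samples and are taken from duplicates. They are stated as log2 fold changes. Before quantification by TMTpro 16plex LC-MS/MS with equalised channel sums, K562 cells at 2×10^6 cells/mL were treated with 10 μM compound for 30 min, heated in aliquots for 3 min across 48°C-58°C, pooled, extracted in PBS with 0.5% NP-40 at 4°C, and centrifuged at 21,000xg for 90 min to give the soluble supernatant.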

ibrutinib = compound: C=CC(=O)N1CCC[C@@H](n2nc(-c3ccc(Oc4ccccc4)cc3)c3c(N)ncnc32)C1 [ibrutinib]
In short: as §1

[1] = compound: CC(=O)c1cnc2ccc(-c3cc(Cl)c(O)c(Cl)c3)nc2c1N[C@H]1CC[C@H](CN(C)C)CC1
In short: as §1

ralimetinib = compound: CC(C)(C)Cn1c(N)nc2ccc(-c3[nH]c(C(C)(C)C)nc3-c3ccc(F)cc3)nc21 [ralimetinib]
In short: as §1

[2] = compound: CC(C)(O)CC(=O)NCCn1ccc2ncnc(Nc3ccc(Oc4cccc(C(F)(F)F)c4)c(Cl)c3)c21
In short: as §1

[3] = compound: CC(C)C1=C2N=C(C=C(N2N=C1)NCC3=CC=CC=C3)NCCCCCCN
In short: as §1

[4] = compound: CC(C)C[C@@H](C=O)NC(=O)[C@H](CC(C)C)NC(=O)[C@H](CC(C)C)NC(=O)OCc1ccccc1
In short: as §1

pinometostat = compound: CC(C)N(C[C@H]1O[C@@H](n2cnc3c(N)ncnc32)[C@H](O)[C@@H]1O)[C@H]1C[C@@H](CCc2nc3cc(C(C)(C)C)ccc3[nH]2)C1 [pinometostat]
In short: as §1

[5] = compound: CC1=C(C(CC(=O)N1)C2=CC=C(C=C2)C(F)(F)F)C(=O)NC3=C(C=C4C(=C3)C=NN4)F
In short: as §1

[6] = compound: CC1=C(C2=C(C=C1)C(=O)C3=CC=CC=C3N2CCCN)C
In short: as §1

[7] = compound: CC1=C(C=C(C=C1)NC(=O)C2=CC(=CC=C2)C(C)(C)C#N)NC3=CC4=C(C=C3)N=CN(C4=O)C
In short: as §1

[8] = compound: CC1=C(C=C(C=C1)NC(=O)C2=CC(=CC=C2)N(C)C)NC(=O)C3=CC=C(C=C3)O
In short: as §1

[9] = compound: CC1=CC=C(C=C1)SC2=C3C=C(SC3=CN=C2)C(=O)N
In short: as §1

[10] = compound: CC1=NC(=CC=C1)C2=C(N=C(N2)C(C)(C)C)C3=CC4=NC=CN=C4C=C3
In short: as §1

Nexturastat A = compound: CCCCN(Cc1ccc(C(=O)NO)cc1)C(=O)Nc1ccccc1 [Nexturastat A]
In short: as §1

vemurafenib = compound: CCCS(=O)(=O)Nc1ccc(F)c(C(=O)c2c[nH]c3ncc(-c4ccc(Cl)cc4)cc23)c1F [vemurafenib]
In short: as §1

[11] = compound: CCCS(=O)(=O)Nc1ccc(F)c(C(=O)c2c[nH]c3ncc(Cl)cc23)c1F
In short: as §1

[12] = compound: CCCc1cc(C)[nH]c(=O)c1CNC(=O)c1cc(-c2ccnc(N3CCN(C)CC3)c2)cc2c1cnn2C(C)C
In short: as §1

givinostat = compound: CCN(CC)Cc1ccc2cc(COC(=O)Nc3ccc(C(=O)NO)cc3)ccc2c1 [givinostat]
In short: as §1

barasertib = compound: CCN(CCCOc1ccc2c(Nc3cc(CC(=O)Nc4cccc(F)c4)[nH]n3)ncnc2c1)CCOP(=O)(O)O [barasertib]
In short: as §1

Chain of UniProt Q13469 (Q13469 whole entry, looked up): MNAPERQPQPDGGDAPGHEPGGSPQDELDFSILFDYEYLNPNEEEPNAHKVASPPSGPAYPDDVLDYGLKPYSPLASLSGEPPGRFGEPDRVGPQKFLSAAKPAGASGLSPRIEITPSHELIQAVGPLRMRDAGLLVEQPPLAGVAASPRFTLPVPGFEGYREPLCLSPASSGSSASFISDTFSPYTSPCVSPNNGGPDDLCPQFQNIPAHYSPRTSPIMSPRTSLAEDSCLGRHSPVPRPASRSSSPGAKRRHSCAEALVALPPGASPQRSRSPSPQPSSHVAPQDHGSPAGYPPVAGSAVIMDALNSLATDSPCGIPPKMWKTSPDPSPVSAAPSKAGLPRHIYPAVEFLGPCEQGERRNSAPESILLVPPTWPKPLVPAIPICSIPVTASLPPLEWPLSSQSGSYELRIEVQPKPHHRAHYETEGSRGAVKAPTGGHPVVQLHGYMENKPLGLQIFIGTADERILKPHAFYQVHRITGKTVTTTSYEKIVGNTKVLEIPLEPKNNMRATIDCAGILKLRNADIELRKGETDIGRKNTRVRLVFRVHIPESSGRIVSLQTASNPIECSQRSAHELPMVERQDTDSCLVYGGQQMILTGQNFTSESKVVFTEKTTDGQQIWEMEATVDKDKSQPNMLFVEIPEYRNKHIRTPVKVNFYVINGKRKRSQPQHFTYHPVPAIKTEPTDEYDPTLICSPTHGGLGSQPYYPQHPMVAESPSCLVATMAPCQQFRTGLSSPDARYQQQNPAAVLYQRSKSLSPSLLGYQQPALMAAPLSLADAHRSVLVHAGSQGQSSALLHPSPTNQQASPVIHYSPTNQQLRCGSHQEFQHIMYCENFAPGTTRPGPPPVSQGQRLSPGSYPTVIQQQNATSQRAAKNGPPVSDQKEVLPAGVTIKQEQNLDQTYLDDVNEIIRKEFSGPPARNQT
Chain of UniProt O95169 (O95169 whole entry, looked up): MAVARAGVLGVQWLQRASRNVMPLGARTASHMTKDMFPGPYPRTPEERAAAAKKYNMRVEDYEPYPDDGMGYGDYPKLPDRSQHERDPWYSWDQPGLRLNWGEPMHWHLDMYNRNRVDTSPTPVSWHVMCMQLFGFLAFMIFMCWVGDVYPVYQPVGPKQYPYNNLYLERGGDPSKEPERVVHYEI
Chain of UniProt Q8NCF5 (Q8NCF5 whole entry, looked up): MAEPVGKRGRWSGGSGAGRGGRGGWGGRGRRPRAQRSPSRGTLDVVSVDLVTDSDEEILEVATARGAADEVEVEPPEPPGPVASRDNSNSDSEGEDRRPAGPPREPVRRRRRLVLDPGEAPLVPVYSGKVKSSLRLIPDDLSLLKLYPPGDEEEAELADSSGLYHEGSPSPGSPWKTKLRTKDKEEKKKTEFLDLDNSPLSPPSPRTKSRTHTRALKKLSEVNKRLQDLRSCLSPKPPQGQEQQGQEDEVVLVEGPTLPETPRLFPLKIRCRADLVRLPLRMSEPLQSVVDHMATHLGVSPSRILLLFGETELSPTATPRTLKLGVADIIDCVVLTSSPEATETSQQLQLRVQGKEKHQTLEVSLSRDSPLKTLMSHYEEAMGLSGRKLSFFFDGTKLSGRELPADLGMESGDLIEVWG
Chain of UniProt P52701 (P52701 whole entry, looked up): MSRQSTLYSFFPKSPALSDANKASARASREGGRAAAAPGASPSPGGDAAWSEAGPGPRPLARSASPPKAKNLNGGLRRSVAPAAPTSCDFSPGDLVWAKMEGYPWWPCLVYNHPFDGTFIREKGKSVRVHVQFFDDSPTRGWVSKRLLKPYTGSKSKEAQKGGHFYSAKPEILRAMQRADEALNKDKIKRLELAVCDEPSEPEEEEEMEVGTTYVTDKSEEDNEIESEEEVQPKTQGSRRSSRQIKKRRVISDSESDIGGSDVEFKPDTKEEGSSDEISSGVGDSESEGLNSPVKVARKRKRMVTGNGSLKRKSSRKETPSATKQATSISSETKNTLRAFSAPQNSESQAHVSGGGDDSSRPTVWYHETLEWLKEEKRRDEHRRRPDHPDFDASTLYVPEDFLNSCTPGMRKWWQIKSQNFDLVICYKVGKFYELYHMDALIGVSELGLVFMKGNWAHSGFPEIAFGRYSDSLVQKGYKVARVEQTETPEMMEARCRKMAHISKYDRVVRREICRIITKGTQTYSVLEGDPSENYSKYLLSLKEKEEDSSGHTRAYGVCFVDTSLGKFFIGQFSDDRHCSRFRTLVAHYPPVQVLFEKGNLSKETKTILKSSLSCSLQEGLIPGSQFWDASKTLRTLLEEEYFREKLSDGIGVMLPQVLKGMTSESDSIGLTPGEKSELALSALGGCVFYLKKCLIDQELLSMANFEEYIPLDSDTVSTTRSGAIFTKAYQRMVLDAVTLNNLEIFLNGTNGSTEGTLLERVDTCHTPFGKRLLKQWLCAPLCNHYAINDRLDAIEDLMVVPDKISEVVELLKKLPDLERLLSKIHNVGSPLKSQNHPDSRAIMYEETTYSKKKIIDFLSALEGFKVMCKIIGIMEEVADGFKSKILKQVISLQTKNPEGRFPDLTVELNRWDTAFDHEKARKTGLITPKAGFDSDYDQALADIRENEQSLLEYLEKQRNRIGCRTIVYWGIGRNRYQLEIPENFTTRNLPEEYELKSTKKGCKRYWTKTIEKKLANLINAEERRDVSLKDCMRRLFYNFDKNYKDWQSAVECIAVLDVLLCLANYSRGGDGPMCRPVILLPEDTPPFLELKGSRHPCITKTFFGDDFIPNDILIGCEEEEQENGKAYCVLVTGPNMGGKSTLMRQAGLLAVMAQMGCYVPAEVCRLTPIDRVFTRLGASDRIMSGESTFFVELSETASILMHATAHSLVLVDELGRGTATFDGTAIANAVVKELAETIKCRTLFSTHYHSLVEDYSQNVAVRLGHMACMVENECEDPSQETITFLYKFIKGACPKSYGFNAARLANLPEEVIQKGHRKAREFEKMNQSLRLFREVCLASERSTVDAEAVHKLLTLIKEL
Chain of UniProt P04181 (P04181 whole entry, looked up): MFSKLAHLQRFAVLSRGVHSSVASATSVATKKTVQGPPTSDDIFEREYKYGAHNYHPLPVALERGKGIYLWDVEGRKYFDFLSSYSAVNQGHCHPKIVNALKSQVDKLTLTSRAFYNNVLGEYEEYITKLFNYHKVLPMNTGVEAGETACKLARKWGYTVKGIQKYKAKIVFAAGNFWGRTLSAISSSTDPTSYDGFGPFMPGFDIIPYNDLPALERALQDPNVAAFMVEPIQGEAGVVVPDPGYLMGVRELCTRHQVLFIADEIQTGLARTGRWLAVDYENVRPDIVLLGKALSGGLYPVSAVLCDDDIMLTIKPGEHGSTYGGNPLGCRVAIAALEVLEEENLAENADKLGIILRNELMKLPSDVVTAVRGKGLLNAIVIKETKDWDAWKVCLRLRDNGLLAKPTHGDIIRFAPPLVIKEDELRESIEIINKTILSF
Chain of UniProt Q9BW27 (Q9BW27 whole entry, looked up): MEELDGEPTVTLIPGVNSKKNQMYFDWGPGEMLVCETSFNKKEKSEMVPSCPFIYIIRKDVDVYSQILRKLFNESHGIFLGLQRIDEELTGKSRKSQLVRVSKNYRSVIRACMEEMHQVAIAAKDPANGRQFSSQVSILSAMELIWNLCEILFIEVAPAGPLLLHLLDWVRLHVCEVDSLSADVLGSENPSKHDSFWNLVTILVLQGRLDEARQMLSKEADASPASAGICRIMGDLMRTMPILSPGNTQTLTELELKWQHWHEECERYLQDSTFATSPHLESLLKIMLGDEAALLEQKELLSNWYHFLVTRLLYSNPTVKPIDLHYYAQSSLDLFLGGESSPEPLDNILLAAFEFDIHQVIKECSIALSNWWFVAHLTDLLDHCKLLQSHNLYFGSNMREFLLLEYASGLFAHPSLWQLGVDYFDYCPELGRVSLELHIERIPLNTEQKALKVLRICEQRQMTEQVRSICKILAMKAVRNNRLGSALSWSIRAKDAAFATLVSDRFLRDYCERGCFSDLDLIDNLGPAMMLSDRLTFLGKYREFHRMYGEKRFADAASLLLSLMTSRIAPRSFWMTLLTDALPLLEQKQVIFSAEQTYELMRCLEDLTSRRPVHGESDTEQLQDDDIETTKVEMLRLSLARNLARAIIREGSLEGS
Chain of UniProt Q15003 (Q15003 whole entry, looked up): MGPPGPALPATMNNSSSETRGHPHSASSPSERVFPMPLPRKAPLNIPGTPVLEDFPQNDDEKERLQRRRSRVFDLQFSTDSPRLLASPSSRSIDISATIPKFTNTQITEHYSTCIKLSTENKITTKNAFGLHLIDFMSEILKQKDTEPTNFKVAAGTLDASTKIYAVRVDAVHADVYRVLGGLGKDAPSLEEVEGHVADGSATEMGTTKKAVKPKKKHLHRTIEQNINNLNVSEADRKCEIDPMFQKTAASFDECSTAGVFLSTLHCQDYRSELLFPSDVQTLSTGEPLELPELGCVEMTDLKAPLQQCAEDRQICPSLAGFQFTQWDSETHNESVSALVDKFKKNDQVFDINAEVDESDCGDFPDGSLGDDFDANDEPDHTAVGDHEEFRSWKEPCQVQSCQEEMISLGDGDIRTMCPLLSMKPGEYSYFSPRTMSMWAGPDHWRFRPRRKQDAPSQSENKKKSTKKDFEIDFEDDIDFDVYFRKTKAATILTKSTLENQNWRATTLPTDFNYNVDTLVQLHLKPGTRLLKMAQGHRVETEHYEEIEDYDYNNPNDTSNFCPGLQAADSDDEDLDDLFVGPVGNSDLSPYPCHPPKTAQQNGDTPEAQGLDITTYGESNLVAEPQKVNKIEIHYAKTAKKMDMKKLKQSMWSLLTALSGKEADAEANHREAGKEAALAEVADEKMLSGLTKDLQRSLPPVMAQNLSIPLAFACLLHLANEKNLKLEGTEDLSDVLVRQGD

| Target | log2 fold change (IRAK-1-4 Inhibitor I) | log2 fold change (ibrutinib) | log2 fold change [1] | log2 fold change (ralimetinib) | log2 fold change [2] | log2 fold change [3] | log2 fold change [4] | log2 fold change (pinometostat) | log2 fold change [5] | log2 fold change [6] | log2 fold change [7] | log2 fold change [8] | log2 fold change [9] | log2 fold change [10] | log2 fold change (Nexturastat A) | log2 fold change (vemurafenib) | log2 fold change [11] | log2 fold change [12] | log2 fold change (givinostat) | log2 fold change (barasertib) |
| --- | --- | --- | --- | --- | --- | --- | --- | --- | --- | --- | --- | --- | --- | --- | --- | --- | --- | --- | --- | --- |
| NDUFB8 (UniProt O95169) | 0.001 | -0.01 | -0.004 | -0.063 | -0.36 (active) | -0.042 | 0.059 | 0.003 | 0.081 | 0.103 | 0.01 | -0.068 | 0.023 | 0.024 | 0.045 | 0.099 | -0.04 | -0.025 | -0.048 | 0.023 |
| NFATC2IP (UniProt Q8NCF5) | -0.014 | -0.036 | -0.051 | -0.003 | -0.224 | -0.161 | -0.006 | -0.032 | 0.069 | -0.022 | -0.029 | -0.026 | 0.028 | 0.013 | 0.007 | -0.01 | 0.014 | 0.015 | 0.088 | 0.124 |
| MSH6 (UniProt P52701) | -0.18 | -0.088 | -0.121 | -0.024 | -0.299 | -0.544 | 0.039 | -0.005 | 0.053 | 0.884 (active) | 0.076 | -0.078 | 0.112 | 0.108 | -0.049 | 0.119 | 0.194 | 0.03 | 0.35 | 0.171 |
| MTOR (UniProt P42345) | -0.029 | -0.03 | 0.183 | 0.011 | -0.084 | -0.288 (active) | -0.002 | 0.046 | -0.044 | 0.014 | -0.033 | -0.05 | 0.02 | -0.006 | 0.009 | 0.024 | 0.071 | 0.008 | 0.038 | 0.059 |
| NFATC2 (UniProt Q13469) | -0.075 | -0.008 | -0.635 (active) | -0.001 | 0.011 | -0.055 | 0.099 | 0.102 | 0.013 | -0.033 | -0.046 | -0.079 | -0.031 | 0.018 | 0.12 | 0.038 | 0.041 | 0.086 | 0.192 | 0.107 |
| OAT (UniProt P04181) | 0.044 | -0.006 | -0.044 | -0.053 | -0.113 | -0.245 (active) | 0.007 | -0.027 | -0.006 | -0.007 | 0.087 | 0.014 | 0.02 | 0.042 | -0.01 | 0.011 | -0.023 | -0.011 | 0.045 | 0.061 |
| NUP85 (UniProt Q9BW27) | -0.011 | -0.027 | -0.058 | -0.036 | -0.013 | -0.048 | -0.026 | -0.033 | 0.04 | 0.015 | -0.02 | 0.025 | 0.102 | -0.001 | -0.041 | 0.01 | 0.019 | -0.02 | 0.015 | 0.017 |
| NCAPH (UniProt Q15003) | -0.124 | -0.045 | 0.097 | 0.007 | -0.094 | -0.023 | 0.02 | 0.08 | 0.017 | -0.006 | 0.02 | -0.091 | 0.013 | 0.012 | 0.09 | 0.068 | 0.065 | 0.067 | 0.238 | 0.042 |
